The campaign covered roughly 340,000 compounds. About 2,800 (0.82%) were called active. The sample holds actives, similar compounds and a random draw of the others, so the mix is not that of the screen.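 Rule for the calls: active = B-score under library mean minus 4 SD, starting fluorescence ratio at most library mean plus 5 SD; inactive = the rest.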
Molecular target: Potassium channel subfamily K member 3 (Homo sapiens) (UniProt O14649)
Assay: blockers of TASK1 two-pore potassium channel – CHO cells, FluxOR thallium flux, B-score, primary screen (AID 602410);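 for B-score: more negative B-score means stronger inhibition of thallium flux through KCNK3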
Details: CHO-KCNK3 thallium flux, FluxOR fluorescence, at 10 µM; stronger effect = lower value

Sequence of Potassium channel subfamily K member 3 (Homo sapiens) (O14649 whole entry, looked up): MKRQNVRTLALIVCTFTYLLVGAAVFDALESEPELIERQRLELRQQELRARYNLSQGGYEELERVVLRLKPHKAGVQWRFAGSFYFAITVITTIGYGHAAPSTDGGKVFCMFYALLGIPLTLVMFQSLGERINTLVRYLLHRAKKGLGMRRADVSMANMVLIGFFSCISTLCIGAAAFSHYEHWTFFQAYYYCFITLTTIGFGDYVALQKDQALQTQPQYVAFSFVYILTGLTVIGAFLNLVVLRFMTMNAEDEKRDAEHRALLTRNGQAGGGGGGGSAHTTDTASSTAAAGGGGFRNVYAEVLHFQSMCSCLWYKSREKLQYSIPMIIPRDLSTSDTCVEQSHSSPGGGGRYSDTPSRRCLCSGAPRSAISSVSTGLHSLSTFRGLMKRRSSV

B-score, active:
Cc1cc(NC(=O)Nc2ccc(Cl)cc2)n(-c2ccccc2)n1 -10.7
COc1cccc(CN(C)CC(O)COC(c2ccccc2)c2ccccc2C)c1 (centres undefined) -12.7
CC(NCc1cccs1)C(=O)Nc1cc(Cl)cc(Cl)c1 (centres undefined) -9.85
O=C(Oc1ccc(Br)cc1C(=S)N1CCOCC1)c1cccc([N+](=O)[O-])c1 -11.4
COc1ccccc1N(CCOc1ccccc1)S(=O)(=O)c1ccccc1 -10
FC(F)(F)c1cc(-c2ccco2)nc(NCc2ccc(Cl)cc2)n1 -8.85
Cc1cccc(-c2nc3ccc(C(=O)NCCN4CCN(C)CC4)cc3nc2-c2cccc(C)c2)c1 -9.46
O=C(N/N=C/c1sc(N2CCCCC2)nc1-c1cccs1)c1cccnc1 -10.7
CCCCC(=O)Nc1ccccc1N1CCN(c2ccc(F)cc2)CC1 -9.06
O=C(Nc1ccccc1)O/N=C1\CCCCC1c1ccc([N+](=O)[O-])cc1[N+](=O)[O-] (centres undefined) -9.88
Cc1cccc(NC(=O)CN2CCCN(S(=O)(=O)c3ccc(Br)s3)CC2)c1 -11.4
Cc1ccc(NC(=S)N2CCCC(c3ccccc3)=N2)cc1 -8.89
O=C(CSc1nc(Nc2ccccc2)nc(N2CCOCC2)n1)Nc1cc(Cl)ccc1O -11.6
O=C(Nc1cccc(S(=O)(=O)Nc2ccc(Cl)cc2)c1)c1ccc2c(c1)OCCO2 -9.14

B-score, inactive:
COc1ccc(-c2cc(C(=O)N(C)CC(=O)Nc3ccccc3Cl)c3ccccc3n2)cc1OC
Cn1c(=O)c2sccc2n(Cc2ccc(Br)cc2)c1=O
CCNC(=O)CC1C(=O)N(c2ccc(OC)cc2)C(=S)N1CCc1ccncc1 (centres undefined)
O=C(Nc1cc(=O)[nH]c2ncnn12)c1ccccc1Cl
COC(c1ccccc1)c1nnc(CCC(=O)N2CCN(CCOc3ccccc3)CC2)o1 (centres undefined)
Cc1ccc(NC(=O)COc2ccc(-n3ccnc3)cc2)cc1Cl
CS(=O)(=O)N(CC(=O)N1CCc2ccccc2C1)c1ccc(Br)cc1
CC(C)(C)c1nnc(N/N=C/c2ccc(O)cc2)n(N)c1=O
COC(=O)CNS(=O)(=O)c1ccc(Cc2ccc(S(=O)(=O)NCC(=O)OC)cc2)cc1
COC(=O)c1ccc(C)c(NC(=O)C2CC(=O)N(C3CCCC(C)C3C)C2)c1 (centres undefined)
O=C(CCNS(=O)(=O)c1ccccc1C(F)(F)F)NCc1ccc2c(c1)OCO2
O=C(c1ccc(F)cc1)C1CCN(Cc2cn[nH]c2-c2ccccc2)CC1
CCOC(=O)Cc1csc(NC(=O)CSc2nnc(-c3cccnc3)n2Cc2ccco2)n1
CC1COc2ccccc2N1C(=O)c1cccnc1Cl (centres undefined)
CSc1cccc(NC(=O)C2CCCN2S(=O)(=O)c2ccc3c(c2)CCC(=O)N3)c1 (centres undefined)
Cc1ccc(F)c(NC(=O)CCc2ccccc2)c1
CCN1CCN(C(=O)N[C@@H](C(=O)N[C@@H]2C(=O)N3C(C(=O)O)=C(CSc4nnnn4C)CS[C@H]23)c2ccc(O)cc2)C(=O)C1=O
CCCN1Cc2cccc(C(=O)Nc3ccc(S(=O)(=O)N4CCCCCC4)cc3)c2C1=O
COc1cc(C(c2c(NC(=O)c3ccco3)sc(C)c2C)N2CCOCC2)cc(OC)c1OC (centres undefined)
Cc1ccc(CSc2nsc(C)c2C#N)cc1
Cc1ccccc1CC1(CO)CCCN(C(=O)c2cc(-c3ccccc3)no2)C1 (centres undefined)
O=C(NCCc1ccccn1)c1nc(Cn2cc([N+](=O)[O-])cn2)no1
Cc1cc(OCC(=O)Nc2c(C)n(C)n(-c3ccccc3)c2=O)ccc1[N+](=O)[O-]
O=C(Nc1cccnc1)c1cc([N+](=O)[O-])ccc1Cl
COCCNC(=O)Cn1cc(C(=O)c2cccs2)c2ccccc21
O=C(c1c(F)cccc1Cl)N1CCN(S(=O)(=O)c2ccc3c(c2)OCCCO3)CC1
CC1(C)Cc2ccccc2-c2nnc(-c3cccc(O)c3)n21
COc1cc(NC(=O)COC(=O)c2cnc(C)cn2)c(C)cc1[N+](=O)[O-]
Cc1nc(=O)c(-c2ccccc2)c(C)n1-c1ccc(Br)cc1
NNC(=O)c1cccc(COCC(F)(F)C(F)F)c1
C#CCOCCOCCOCCNc1nc(N2CCN(C(=O)C(Cc3ccc(O)cc3)n3cc(C(N)CC(C)C)nn3)CC2)nc(N2CCN(C(=O)C(Cc3ccc(O)cc3)n3cc(C(N)C(C)CC)nn3)CC2)n1 (centres undefined)
CCOC(=O)c1cc(=O)c2ccc(OCc3ccccc3)cc2o1
COc1cccc(NC(=O)CN(C)C(=O)/C=C/c2cc(OC)ccc2OC)c1
CCCNC(=O)c1ccc(N2CCC3(CC2)CC(c2cccc(Br)c2)=NO3)c(NC(=O)c2ccco2)c1
C=CCSc1nc(Cc2ccc(Cl)cc2)nc2ccccc12
c1ccc(CN=C2Nc3ccccc3CS2)nc1
Cc1cc(C)nc(-n2nc(C)cc2NC(=O)c2ccc(F)cc2F)n1
CCCNC(=O)CSc1nc(Cc2ccccc2)nc2ccccc12
Cc1cc(Br)ccc1NC(=O)c1cnc(N2CCN(c3ccccn3)CC2)c2ccccc12
CSCc1cc(N2CCOCC2)nc(SCc2ccc(Cl)cc2Cl)n1
COc1ccc(Cl)cc1C=CC=Nc1ccc(S(N)(=O)=O)cc1
CC[C@]1(C(=O)OC)[C@H]2C(=O)N(Cc3ccccc3)C(=O)[C@H]2[C@H]2CN=C(SCc3ccc(C#N)cc3)N21
CCOCc1c(C(=O)N2CCN(Cc3ccc(Br)s3)CC2)oc2ccccc12
CCN(CC(=O)NCc1ccc(Cl)cc1)C(=O)CSc1ccccc1
O=C(NCCCN1CCOCC1)c1cc2c(s1)CCC2
CC1CC(C)CN(c2ccc(S(=O)(=O)N3CCOCC3)cc2)C1 (centres undefined)
CC1(C)Cc2c(sc(NC(=O)C(=O)N3CCOCC3)c2C#N)CO1
Cc1ccc(C(C)C)cc1OCC(=O)Nc1ccccc1N1CCCC1
COc1ccc(C(C)=O)cc1CN1C(=O)NC2(CCCCC2C)C1=O (centres undefined)
COCCCNCCOCCOc1ccc(Cl)cc1Br
COc1ccccc1OCC(=O)Nc1ccccc1C(=O)NC1CC1
O=C(O)/C=C\C(=O)Nc1ccc(OCc2ccccc2)cc1
Cc1cccc(N(Cc2ccccc2)C(=O)c2cc(S(=O)(=O)N3CCOCC3)ccc2F)c1
Cc1cc(C(=O)NCCc2ccc(Cl)cc2)n(-c2ccccc2)n1
COc1ccccc1N(CC(=O)N1CCCCC1)S(=O)(=O)c1ccccc1

From PubChem BioAssay AID602410 (Johns Hopkins Ion Channel Center, 2012)
